Tat transport – E. coli Tat transport inhibition | E. coli MC4100 TorA-mCherry Tat export, fluorescence | AID 488895 | inhibition, % at 10 µM | hit rate 0.036% among 340,000;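 active = mean replicate inhibition at least 50% and at least half of replicates individually reaching 50%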;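 note: exported cargo escapes ClpAP degradation while cytoplasmic cargo is degraded and loses fluorescence; 0% = median of neutral control wells and 100% = median of NaSCN control wells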
E coli growth-1 – bacterial growth inhibition, counter-screen for AddAB inhibitors; E. coli V3065 growth, OD600 absorbance, 18 h; inhibition, % at 11.9 µM; hit rate 0.27% among 330,000;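 active = inhibition above the campaign's mean inhibition across all tested compounds plus 3 SD, cut at about 9.9% in these data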;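 note: uninfected addAB+ strain grown without phage in ampicillin broth; 0% = DMSO wells and 100% = ciprofloxacin 0.95 µg/ml wells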
AddAB inh – less growth of phage-infected E. coli with AddAB; E. coli expressing H. pylori AddAB, absorbance growth; inhibition, % at 11.9 µM; hit rate 0.29% among 330,000; in the data active = inhibition above about 12%;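 note: 0% = vehicle wells of infected cells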
phage Ecoli inh – E. coli growth loss with phage present. growth absorbance. inhibition, % at 11.9 µM. hit rate 0.26% among 360,000; in the data active = inhibition above about 11%
E coli growth-2 – blocks Escherichia coli growth; OD600 absorbance (concentration not given with the values); AID 1053175; hit rate 0.21% among 330,000; OD600, 23 h; hits give low values;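 active = OD600 absorbance below the run mean of sample wells minus 3.6 SD, in any replicate, cut at about 0.56 in these data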
An asterisk follows results filed as active; i = inactive; ? = inconclusive; nt = no result shown. This is a sample that favours compounds with a hit; in the whole collection about 0.51% have one here.

SMILES	Tat transport	E coli growth-1	AddAB inh	phage Ecoli inh	E coli growth-2
c1ccc(CC2=NCCN2)cc1	?	0	-1	3	0.67
Cc1cccc(Nc2nc(NCc3ccco3)c3ccccc3n2)c1	-13	5	2	4	0.43*
Cc1ccc(Cl)cc1N1CCN(C(=O)C(=O)N2CCCCC2)CC1	14	-2	5	7	0.7
CCC(=O)Nc1cccc(C2=NOC3(C2)CC(C(N)=O)N(C(=O)C2(C)CC2)C3)c1 (stereo not given)	nt	nt	nt	nt	0.674
CO[C@H]1C=CO[C@@]2(C)Oc3c(C)c(O)c4c(O)c(c5c(c4c3C2=O)NC2(CCN(CC(C)C)CC2)N=5)=NC(=O)C(C)=CC=C[C@H](C)[C@H](O)[C@@H](C)[C@@H](O)[C@@H](C)[C@H](OC(C)=O)[C@@H]1C	nt	101.7*	100.5*	nt	nt
CN(C)c1ccc(C=c2c3ccccc3n3c2cc(-c2ccccc2)[n+]3C)cc1	i	nt	nt	10.9*	nt
CCOC(=O)N1CCN(C(=O)c2cn(CC)c3cc(N4CCN(C)CC4)c(F)cc3c2=O)CC1	nt	100*	101*	nt	nt
CNC(=C[N+](=O)[O-])NCCSCc1ccc(CN(C)C)o1	nt	nt	nt	nt	0.691
CCSc1nnc(NC(=O)c2ccccn2)s1	19	11*	9	0	0.67
CN1C(=O)C2C(C=Cc3ccccc3)N3C(=O)CN(CCO)C(=O)[C@@]3(C)C2C1=O (stereo not given in full)	nt	nt	nt	nt	0.709
O=C(Nc1ccc(Cl)cc1)Nc1ccc2c(c1)N1CCN=C1S2	4	3	1	8	0.5*
CC1NC(=O)C(CC(N)=O)NC(=O)c2cc([N+](=O)[O-])cc(I)c2OCCC(C(=O)NC(CC(=O)O)C(N)=O)NC1=O (stereo not given)	nt	nt	nt	nt	0.697
NC(N)=NN=Cc1ccc(OCc2ccc(Cl)cc2)cc1	nt	nt	nt	nt	0.045*
C[C@@]12C(=O)Nc3ccccc3C(=O)N1C1c3cc(Cl)ccc3OCC1C2c1ccccc1 (stereo not given in full)	nt	nt	nt	nt	0.673
COc1ccc(-c2c(C)n([O-])c(C)c(C)[n+]2=O)cc1OC	4	0	1	-1	0.69
Cc1ccccc1Nc1nc(NCc2ccco2)c2ccccc2n1	-10	7	3	-1	0.49*
CCCc1n[nH]c2c1C(=NOCC)CC(C)(C)C2	nt	nt	nt	nt	0.653
O=C(CCN1CCCCC1)NNC(=S)NC(=O)c1ccc(Br)cc1	-1	-1	0	-3	0.6
CNS(=O)(=O)c1ccc(NC(=O)Nc2cccc(F)c2)cc1	-7	7	10	5	0.51*
c1cncc(CNc2ccc3c(c2)OCO3)c1	-12	0	3	0	0.69
CCOc1ccc2[nH]c3c(NCCC(C)C)ncnc3c2c1	-4	nt	nt	8	0.5*
O=C(CCC(=O)Nc1ccc(Cl)cc1Cl)NN=Cc1ccc([N+](=O)[O-])o1	nt	nt	nt	nt	0.41*
CCOc1ccc(C(=O)/C=C/c2ccc(OC)c(OC)c2)cc1	4	-1	1	1	0.68
C#CCOCCOCCOCCNc1nc(N2CCN(C(=O)C(Cc3ccc(O)cc3)n3cc(C(N)C(C)CC)nn3)CC2)nc(N2CCN(C(=O)C(C(C)CC)n3cc(C(N)CO)nn3)CC2)n1 (stereo not given)	nt	nt	nt	nt	0.672
CCC(=O)NC(c1ccc(C)cc1)c1cc([N+](=O)[O-])c2cccnc2c1O (stereo not given)	0	-1	2	2	0.71
SMILES	Tat transport	E coli growth-1	AddAB inh	phage Ecoli inh	E coli growth-2
CCCCN(C)CCn1c(=S)[nH]c2ncccc2c1=O	51*	3	0	4	0.68
CCOc1ccc(Cn2cc(F)c(=O)[nH]c2=O)cc1	-9	1	2	3	0.65
c1ccc(Nc2nc(NCc3ccco3)c3ccccc3n2)cc1	20	3	4	3	0.31*
CCc1ccc(Nc2c([N+](=O)[O-])c(=O)oc3ccccc23)cc1	0	3	3	1	0.64
Fc1cccc(NC(=S)Nc2ccc(Br)cc2)c1	-12	0	2	7	0.49*
CN1C(=CC=NNC(=O)c2ccccc2Br)C(C)(C)c2ccccc21	nt	nt	nt	nt	0.68
CC(Nc1c([N+](=O)[O-])c(=O)oc2ccccc12)C(Cl)c1ccccc1 (stereo not given)	-6	2	-2	3	0.73
NC(N)=NN=Cc1ccccc1Cl	nt	nt	nt	nt	0.697
O=C(CCN1CCOCC1)NNC(=S)NC(=O)c1ccc(Br)cc1	-2	3	1	-3	0.47*
CCOC1OC(C(=O)N2CCN(Cc3ccc4c(c3)OCO4)CC2)=CC(C2CCCCC2)C1CCCO (stereo not given)	nt	nt	nt	nt	0.696
O=C(O)c1ccccc1NC(c1ccccc1)c1ccc2cccnc2c1O (stereo not given)	12	nt	nt	10	nt
O=C(Nc1ccccc1)C1=CC(c2coc3ccccc3c2=O)CC(OCc2ccc(CO)cc2)O1 (stereo not given)	nt	nt	nt	nt	0.719
Cc1ccc(/C=C/C(=O)c2cc(Br)ccc2OC(=O)c2ccco2)cc1	21	2	1	2	0.72
C#Cc1ccc(C2C=C(C(=O)O)OC(OCCCCO)C2)cc1 (stereo not given)	nt	nt	nt	nt	0.648
CNCC(Cc1ccccc1)NCC(CC1CCCCC1)NCCCc1ccccc1 (stereo not given)	nt	nt	nt	nt	0.466*
CN(C)C(=O)c1cc(C(=O)c2ccc(Cl)cc2Cl)c[nH]1	0	2	4	2	0.68
C=CC[n+]1ccc(/C=C2\C=Cc3cc(C)ccc3N2CC)c2ccccc21	-173	nt	nt	nt	0.44*
O=C(NCc1ccccc1)C(=O)NCC1OCCN1S(=O)(=O)c1cccs1 (stereo not given)	-5	0	-1	2	0.68
Cc1cccc(C(=O)CC(=O)c2cc(Cl)ccc2O)c1	3	-3	-5	nt	0.47*
Fc1ccc(NC(=S)Nc2ccc(Cl)cc2)cc1	7	-1	1	6	0.52*
Cn1ccnc1SCC(=O)c1ccc(O)cc1	4	-1	0	1	0.69
O=[N+]([O-])c1ccc(C=NNS(=O)(=O)c2ccc(F)cc2)o1	nt	nt	nt	nt	0.438*
Cc1[nH]cnc1C(=O)NN=Cc1ccc([N+](=O)[O-])s1	nt	nt	nt	nt	0.409*
NC(=O)c1cc(C(=O)c2ccc(Cl)cc2Cl)c[nH]1	-13	1	3	2	0.5*
Clc1ccc2c(c1)C(N1CCNCC1)Cc1ccccc1S2 (stereo not given)	9	-1	-1	nt	0.55*
SMILES	Tat transport	E coli growth-1	AddAB inh	phage Ecoli inh	E coli growth-2
O=C(NN=Cc1ccc([N+](=O)[O-])o1)C1CC1	nt	nt	nt	nt	0.065*
COc1ccc(C2C3C(=O)N(C(C)(C)C)C(=O)C3[C@]3(CC(C)C)C(=O)N(c4ccc(C(F)(F)F)cc4)C(=O)N23)cc1 (stereo not given in full)	nt	nt	nt	nt	0.666
C=CCOc1cccc(C(=O)N2CCCC(CCC(=O)NCc3ccccc3F)C2)c1 (stereo not given)	50*	-2	2	2	0.67
CC1CN(C(C)CO)C(=O)c2cccc(NC(=O)c3cnccn3)c2OC1CN(C)S(=O)(=O)c1ccc(F)cc1 (stereo not given)	nt	nt	nt	nt	0.724
CC(=O)Oc1c(I)cc(I)cc1C(=O)Nc1ccc(Cl)cc1	-10	12*	11	8	nt
O=C(CC(=O)c1cc(Cl)ccc1O)c1ccccc1	-14	-2	-3	-3	0.48*
O=c1oc2cc(O)ccc2s1	-1	10.0*	8	2	nt
C=Cc1ncc(OC)c2c1[nH]c1ccccc12	0	2	3	nt	0.49*
O=[N+]([O-])c1cccc(/C=C/c2nc[nH]c2[N+](=O)[O-])c1	5	11*	10	1	0.69

From PubChem
